Reference: PubChem BioAssay AID686979 (National Center for Advancing Translational Sciences (NCATS), 2013)
In all, about 420,000 compounds went through this assay and about 50,000 (12%) were called active. A call without a number means that no potency is given here. About 26% were inconclusive and are not listed. Calls come from the whole dose curve; as a rule, active = well fitted inhibition curve with a large enough effect; inconclusive = small, poorly fitted or top-dose-only effect; inactive = flat fitted curve, though single readings scatter. For the sample, actives were picked, then their nearest neighbours and some compounds at random. Where a SMILES comes first, the peptide text is derived from it. Bridges are numbered along the chain shown (N, C = ends). [ ]: non-standard residue; d: D form. The star is where a group is joined. X4 = CC[C@H](C)CCCCC(=O)*; Dab = NCC[C@H](N)C(=O)O

Experiment: qHTS for Inhibitors of human tyrosyl-DNA phosphodiesterase 1 (TDP1): qHTS in cells in presence of CPT; note: nearly all actives have a fitted effect of over 55% in size
Conditions: chicken DT40 Tdp1-/-;hTDP1 cells + 20 nM CPT, ATP luminescence, 48 h; series mostly up to 46.2 µM
How it was run: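 Chicken DT40 Tdp1-/- cells complemented with human TDP1, 400 cells/well, exposed to compounds plus 20 nM camptothecin for at least 48 h at 37 C; viability read as ATP content by CellTiter-Glo luminescence.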
Potency is the fitted concentration of half-maximal effect.

SMILES	Potency
COc1cc2[nH]c(=S)n(Cc3ccc(F)cc3)c(=O)c2cc1OC	inactive
Cc1c(CN2CCC(C)CC2)c(=O)n(-c2ccccc2)n1C	inactive
CN(C(=O)CC1C(=O)NCCN1Cc1ccc(F)cc1Cl)C1CCCCC1 (stereo unspecified)	inactive
CCOC(=O)c1cc2c(=O)n3ccccc3nc2n(CC2CCCO2)c1=NC(=O)c1ccccc1Br (stereo unspecified)	inactive
COc1ccc2[nH]c(=S)cc(C)c2c1	inactive
Cc1cccc2c(=O)cc(CSc3ccccc3NC(=O)C(C)C)[nH]c12	inactive
O=C(Nc1ccccc1C(=O)N1CCCCC1)c1ccco1	inactive
CC1CCC(CN2CCN=C2N(C)C)CC1 (stereo unspecified)	8.2 µM (active)
CC(NCCc1ccc(S(N)(=O)=O)cc1)C(=O)NCc1ccccc1 (stereo unspecified)	inactive
COc1ccccc1CN1CCC(CNC(=O)c2cnn(-c3cccc(Cl)c3)c2C2CCN(C(=O)OC(C)(C)C)CC2)CC1	7.31 µM (active)
Cc1nnc(N/N=C/c2ccccn2)[nH]c1=O	4.61 µM (active)
CC(C)c1ccc(NC(=O)Cn2nnc(C(=O)NCCc3ccccc3)c2N)cc1	inactive
CC(C)N=C1CCCC1C(=S)SSC(=S)C1CCCC1=NC(C)C (stereo unspecified)	0.0366 µM (active)
COc1ccc(NS(=O)(=O)c2ccc(N3CCN(CCO)CC3)c([N+](=O)[O-])c2)cc1	9.2 µM (active)
O=C(Cc1ccc(-n2c(=O)c3sccc3n(Cc3ccc(F)cc3)c2=O)cc1)NCc1ccco1	16.4 µM (active)
CC1(C(=O)NS(=O)(=O)c2ccc3ccccc3c2)CCN1C(=O)C1(c2ccc(Cl)cc2)CCC1 (stereo unspecified)	inactive
CC[C@H](C)CCCCC(=O)N[C@@H](CCN)C(=O)N[C@H](C(=O)N[C@@H](CCN)C(=O)N[C@H]1CCNC(=O)[C@H]([C@@H](C)O)NC(=O)[C@H](CCN)NC(=O)[C@H](CCN)NC(=O)[C@H](CC(C)C)NC(=O)[C@@H](CC(C)C)NC(=O)[C@H](CCN)NC1=O)[C@@H](C)O (X4-[Dab]T[Dab][Dab][Dab][dL]L[Dab][Dab]T; lactam 4-C)	inactive
CC(=O)c1sc(N2C(=O)c3oc4ccccc4c(=O)c3C2c2ccc(C)cc2)nc1C (stereo unspecified)	inactive
O=C(Cn1cnc2c(cnn2-c2ccc(F)cc2)c1=O)NCCc1ccccc1	inactive
COc1ccc(N2CCN(Cc3ccc(Br)s3)CC2)cc1	inactive
COc1ccc(C(=O)Nc2ccccc2C(=O)N/N=C/c2ccc(O)c(OC)c2)cc1	16.4 µM (active)
COc1ccc(NS(=O)(=O)c2ccc(NC(=O)c3ccc(N(C)S(C)(=O)=O)cc3)cc2)cc1	8.2 µM (active)
Cc1ccc(N(CC(=O)NC2CCCCC2)C(=O)CCCC(=O)Nc2ccccn2)c(C)c1	inactive
O=C1CC(=O)Nc2cc(S(=O)(=O)N3CCN(c4cccc(C(F)(F)F)c4)CC3)ccc2N1	inactive

SMILES	Potency
CN(C)S(=O)(=O)c1ccc(N/C=C(\[N+](=O)[O-])S(=O)(=O)c2ccccc2)cc1	inactive
Cc1cc(NC(=O)CSc2nc(=O)cc(N)n2-c2ccc(F)cc2)no1	inactive
CC(C)(C)C(=O)Cn1c(NCCO)nc2ccccc21	inactive
CC(C)Oc1ccc(C(=O)Nc2cc(=O)n(C)c(=O)n2C)cc1	inactive
C/C(=N\NC(N)=S)c1cccnc1	inactive
COc1ccc(NC(=O)CN2C(=O)NC(C)(c3ccccc3)C2=O)cn1 (stereo unspecified)	inactive
O=C1Cc2cc(S(=O)(=O)Nc3cccc(F)c3)ccc2N1	inactive
Cc1ccc(NC(=S)N2CCCC(c3ccccc3)=N2)cc1	inactive
O=C(OCC(=O)N1CCc2ccccc21)c1ccc([N+](=O)[O-])cc1	20.6 µM (active)
O=C(O)C1CCCCC1C(=O)N1CCN(S(=O)(=O)c2ccc(F)cc2)CC1 (stereo unspecified)	inactive
CC1CN(C(=O)c2cc(COc3c(F)cccc3F)on2)CCN1C (stereo unspecified)	inactive
CS(=O)(=O)n1nc(-c2ccccc2)nc1NCc1ccco1	inactive
CC(OC(=O)CCC(=O)c1ccccc1)C(=O)Nc1ccc(F)cc1 (stereo unspecified)	inactive
CCC1CCCCN1CCCNC(=O)C1CCC(Cn2c(=O)[nH]c3ccccc3c2=O)CC1 (stereo unspecified)	inactive
COc1ccc(NC(=S)N2CCCC(CO)C2)c(OC)c1 (stereo unspecified)	inactive
CN(C(=O)CCNC(=O)Cn1ccc2ccccc2c1=O)c1ccc(Br)cc1	inactive
CCc1ccc(NC(=O)c2sc3nc4c(cc3c2N)CN(CC)CC4)cc1	23.1 µM (active)
CCOC(=O)C1CCN(S(=O)(=O)c2ccc3c(c2)N(C)C(=O)CC(=O)N3C)CC1	inactive
COc1cccc(CNC(=O)c2nnn(CC(=O)Nc3cc(C)ccc3C)c2N)c1	inactive
Cc1ccc(CNC(=O)Cc2cn(C)c3ccccc23)cc1	inactive
CC1CN(C(=O)CCC(=O)NCCCN2CCC(Cc3ccccc3)CC2)c2cc(Cl)ccc2O1 (stereo unspecified)	20.6 µM (active)
CC(=O)NC12CC3CC(C1)CC(C(=O)N1CCN(C(=O)c4ccco4)CC1)(C3)C2	inactive
CCOC(=O)c1ccc(NC(=O)c2c(N)n(C)c(=O)[nH]c2=O)cc1	inactive
CCOC(=O)C(C)n1cnc2c(nnn2-c2cccc(OC)c2)c1=O (stereo unspecified)	inactive

SMILES	Potency
O=C(COC(=O)Cn1[nH]c(=O)c2ccccc2c1=O)Nc1c(Cl)cccc1C(F)(F)F	inactive
Cc1csc2nc(COc3ccc(NC(=O)COc4ccccc4)cc3)cc(=O)n12	inactive
CCCSc1ncc(Cl)c(C(=O)Nc2c(C(=O)Nc3ccccc3)oc3ccccc23)n1	inactive
CC(C)(C)n1nnnc1C(c1ccccc1F)N1CCN(C(=O)c2ccco2)CC1 (stereo unspecified)	inactive
COc1cc(C(F)(F)F)c(C(=O)N(C)c2ccc(Cl)cc2)cn1	inactive
COc1ccc(N2CCN(C(=O)CNS(=O)(=O)c3ccc(C)c(C)c3)CC2)cc1	inactive
CSc1c(SCc2ccccc2)cnn(Cc2ccccc2)c1=O	inactive
Oc1ccc(N=Nc2nccs2)c(O)c1	10.3 µM (active)
N#CCSc1nc(-c2ccccc2)nc2ccc(F)cc12	inactive
COC(=O)c1ccc(/C=N/N2C(C)CCCC2C)cc1 (stereo unspecified)	inactive
Cc1ccc2cc(CCNC(=O)c3c(-c4ccccc4Cl)noc3C)c(=O)[nH]c2c1	23.1 µM (active)
Nc1nc(SCC(=O)Nc2ccc(Cl)c([N+](=O)[O-])c2)n[nH]1	inactive
CCCc1c(C(=O)Nc2ccc(F)cc2)cnn1-c1ccccc1	14.6 µM (active)
CC(C)(C)N(Cc1ccccc1)C(=O)c1ccncc1	inactive
COCC(C)NC(=O)COc1nncc2ccccc12 (stereo unspecified)	inactive
COc1ccc(-c2cc(C(=O)NCCCN3CCCC3=O)c3ccccc3n2)cc1OC	inactive
O=c1cnnc(Nc2ccccc2)[nH]1	inactive
Cc1ccc(C)c(NS(=O)(=O)c2c(C)[nH]c(C)c2C(=O)N2CCCCC2)c1	inactive
CC(=O)c1cccc(NC(=O)C2CCCN(S(=O)(=O)c3cccc4nonc34)C2)c1 (stereo unspecified)	inactive
CCOC(=O)N1CCN(CCC(=O)Nc2ccccc2)CC1	inactive
Cc1cc(C(=O)Nc2c(C)nn(Cc3ccccc3)c2C)on1	inactive
O=C1c2cccc3c([N+](=O)[O-])ccc(c23)C(=O)N1CC1CCCO1 (stereo unspecified)	6.51 µM (active)
Cc1ccc(OCCn2c(CNc3ccccc3C)nc3ccccc32)cc1	23.1 µM (active)
COCCN1C(=O)N[C@@H](CCc2ccccc2)[C@H](C(C)=O)[C@H]1C	inactive

SMILES	Potency
Cc1ccc(-c2c(N)nc3ncccn23)cc1	inactive
O=C(CCN1C(=O)c2ccccc2C1=O)C1=NN[C@@H]2C(=O)N(c3ccc(F)cc3)C(=O)[C@H]12	inactive
O=C(c1ccc(Cl)cc1)N1N=C(c2ccccn2)CC1(O)C(F)(F)F (stereo unspecified)	25.9 µM (active)
C[C@H]1CN([C@@H](C)CO)S(=O)(=O)c2ccc(Br)cc2O[C@H]1CN(C)C(=O)c1cnccn1	inactive
CCN(CC)CCCNC(=O)Cn1cnc2sc(C)c(S(=O)(=O)N3CCN(c4ncccn4)CC3)c2c1=O	inactive
CN1CCN(c2ccc([N+](=O)[O-])c(Sc3nc4ccccc4[nH]3)c2)CC1	inactive
O=C1C[C@@H]2c3c(cccc3CN1Cc1ccccc1)C[C@@H](O)[C@H]2O	inactive
O=C(O)c1ccccc1-c1ccccc1C(=O)NCc1cccnc1	inactive
O=C(Nc1ccc2oc(-c3ccc(O)c(Br)c3)nc2c1)c1cc2ccccc2o1	inactive
O=C(NCc1ccc2c(c1)OCO2)c1sccc1Br	inactive
CC(C)OC(=O)c1ccc(NCc2cc(O)ccc2O)cc1Cl	2.91 µM (active)
O=C(NC1CCCCC1)C1c2ccccc2C(=O)N1Cc1ccco1 (stereo unspecified)	inactive
Cc1cc(C)c(C#N)c(SCc2[nH]nc3c2C(c2ccccc2)C(C#N)=C(N)O3)n1 (stereo unspecified)	inactive
CCOC(=O)N1CCN(S(=O)(=O)c2ccc3c(c2)C(C)C(=O)N3)CC1 (stereo unspecified)	inactive
O=C(CCNC(=O)C1CCN(S(=O)(=O)c2ccccc2)CC1)NC1CC1	inactive
CCOC(=O)Cc1ncccc1C(=O)Nc1ccc(OC)cc1	inactive
C#CCOCCOCCOCCNc1nc(N2CCN(C(=O)C([C@@H](C)CC)n3cc(C(N)COC(=O)C(F)(F)F)nn3)CC2)nc(N2CCN(C(=O)[C@H](CCCCN)n3cc(C(N)CC(C)C)nn3)CC2)n1 (stereo partly specified)	inactive
COc1ccc2c(c1OC)C(=O)OC2Nc1nc(-c2ccccc2)cs1 (stereo unspecified)	2.31 µM (active)
CCCC(=O)Nc1ccc2c(c1)nc(CCNC(=O)c1ccco1)n2C	inactive
Cc1c(CNCCc2ccccc2)c(C(=O)O)c(C)n1-c1ccccc1	inactive
CCCC(=O)N1CCC1(C)C(=O)Nc1ccc(-n2cncn2)cc1 (stereo unspecified)	inactive
CCOc1cc(C)ccc1OCc1nnc(SCC(=O)Nc2cccc(C(=O)O)c2)n1-c1ccccc1	inactive
CCOC(=O)c1ccc2c(c1)nc(C)n2CC	inactive
CCC1CCCCN1C(=O)Cn1c(=O)n(CCCCCC(=O)NCc2ccccc2)c(=O)c2sccc21 (stereo unspecified)	16.4 µM (active)
